# Source: the supplement of paper PMC10515830
# Counter-ions that a name gives are not always drawn.
# Legend:
# Conditions in all cases: 10 µM; exposure time 6 h
# [1] = system: Danio rerio larvae (5 dpf); assay: difference in excitability vs DMSO (percentage points); higher = more excitable than DMSO
# Procedure, shortened: (§1)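 Library compounds were tested at 10 µM final in 100 µL egg water on wild-type 5 dpf zebrafish larvae in 96-well plates for 6 h, with 48 larvae per compound. After 3 h, plates at 28.5 ℃ were imaged every 6 s during a 3-h run of moving lines and 100 ms, 400Hz tones. Behaviours were quantified by Z-LaP Tracker and reported as the compound mean less the vehicle control mean, in percentage points.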
# [2] = system: Danio rerio larvae (5 dpf); assay: difference in startle response vs DMSO (percentage points); higher = stronger startle than DMSO
# Procedure, shortened: as §1
# [3] = system: Danio rerio larvae (5 dpf); assay: difference in activity during first hour vs DMSO (percentage points); higher = more activity than DMSO
# Procedure, shortened: as §1
# [4] = system: Danio rerio larvae (5 dpf); assay: difference in habituation to acoustic stimuli vs DMSO (percentage points); higher = more habituation than DMSO
# Procedure, shortened: as §1
# [5] = system: Danio rerio larvae (5 dpf); assay: difference in combined optomotor response to red, green and blue moving lines vs DMSO (percentage points); higher = stronger optomotor response than DMSO
# Procedure, shortened: as §1
Compound,difference in excitability [1],difference in startle response [2],difference in activity during first hour [3],difference in habituation to acoustic stimuli [4],difference [5]
CCCCCCCN(CC)CCCC(O)c1ccc(NS(C)(=O)=O)cc1 (racemic) [(±)-Ibutilide (hemifumarate)],17.7,1.14,-7.19,6.3,-6.18
CC(C)(C)NC(=O)[C@H]1CC[C@H]2[C@@H]3CC[C@H]4NC(=O)C=C[C@]4(C)[C@H]3CC[C@]12C [Finasteride],11.1,3.35,10.8,-0.24,9
CNC(=O)c1ccc(N2C(=S)N(c3cnc(C#N)c(C(F)(F)F)c3)C(=O)C23CCC3)cc1F,-1.56,-1.13,6.27,0.499,11.9
C#C[C@]1(O)CC[C@H]2[C@@H]3CCC4=CC(=O)CC[C@@H]4[C@H]3C(=C)C[C@@]21CC [Etonogestrel],12.2,-2.36,0.0241,-5.37,10.4
Nc1nc(O)c2ncn(CCC(CO)CO)c2n1 [Penciclovir],7.86,12.1,13.9,-1.73,11.3
Cn1c(=O)c2[nH]cnc2n(C)c1=O [Aminophylline],4.39,0.67,2.88,-3.14,8.05
CC(C)OC(=O)[C@H](C)N[P@](=O)(OC[C@H]1O[C@@H](n2ccc(=O)[nH]c2=O)[C@](C)(F)[C@@H]1O)Oc1ccccc1,-3.58,-4.12,10,1.16,6.56
CC1=C(/C=C/C(C)=C\C=C\C(C)=C\C(=O)O)C(C)(C)CCC1 [9-cis-Retinoic Acid],5.5,-1.66,5.1,10.2,2.9
COC[C@H]1C[C@@H](c2nc(-c3ccc4c(c3)COc3cc5c(ccc6nc([C@@H]7CC[C@H](C)N7C(=O)[C@@H](NC(=O)OC)C(C)C)[nH]c65)cc3-4)c[nH]2)N(C(=O)[C@H](NC(=O)OC)c2ccccc2)C1 [Velpatasvir],10.1,2.08,2,-1.59,0.589
CC(=O)Oc1cc2c(s1)CCN(C(C(=O)C1CC1)c1ccccc1F)C2 (stereo not given) [Prasugrel],-1.17,0.187,-0.362,8.33,9.86
CC1=NN(c2ccccc2)C(=O)C1,2.26,-0.112,-1.37,-1.34,4.56
CC#CC(=O)N1CCC[C@H]1c1nc(-c2ccc(C(=O)Nc3ccccn3)cc2)c2c(N)nccn12 [Acalabrutinib],2.39,12.9,10.5,5,-2.56
CCC[C@@H]1C[C@@H](C(=O)N[C@@H]([C@H]2O[C@H](SC)[C@H](O)[C@@H](O)[C@H]2O)[C@H](C)Cl)N(C)C1 [Clindamycin],-2.97,2.68,-14.7,4.82,-4.05
CNCC[C@@H](Oc1ccccc1C)c1ccccc1 [Atomoxetine (hydrochloride)],21.7,-9.34,-21.4,-3.36,-0.351
CN(N=O)C(=O)N[C@@H](C=O)[C@@H](O)[C@H](O)[C@H](O)CO [Streptozotocin],-0.24,-1.97,-9.76,-6.76,-1.53
CC(C)c1nc(CN(C)C(=O)N[C@H](C(=O)N[C@@H](Cc2ccccc2)C[C@H](O)[C@H](Cc2ccccc2)NC(=O)OCc2cncs2)C(C)C)cs1 [Ritonavir],-4.63,0.564,2.31,6.79,1.78
COc1ccc(NC(=O)c2ccc(C(=N)N(C)C)cc2)c(C(=O)Nc2ccc(Cl)cn2)c1 [Betrixaban],11.6,2.94,2.19,5.98,7.59
COc1cc([C@@H]2c3cc4c(cc3[C@@H](O[C@@H]3O[C@@H]5CO[C@@H](C)O[C@H]5[C@H](O)[C@H]3O)[C@H]3COC(=O)[C@H]23)OCO4)cc(OC)c1O [Etoposide],-3.42,2.1,-5.75,2.55,-5.33
COC(=O)C1=C(C)NC(C)=C(C(=O)OC(C)C)C1c1cccc2nonc12 (stereo not given) [Isradipine],11.7,-10.9,-0.814,-7.82,-17.2
CC[C@H]1OC(=O)[C@H](C)[C@@H](O[C@H]2C[C@@](C)(OC)[C@@H](O)[C@H](C)O2)[C@H](C)[C@@H](O[C@@H]2O[C@H](C)C[C@H](N(C)C)[C@H]2O)[C@](C)(O)C[C@@H](C)CN(C)[C@H](C)[C@@H](O)[C@]1(C)O [Azithromycin],19.6,2.02,-4.37,-3.98,-0.0441
Cc1cn[nH]c1 [Fomepizole],-1.56,-0.451,3.73,2.38,-2.44

Compound,difference in excitability [1],difference in startle response [2],difference in activity during first hour [3],difference in habituation to acoustic stimuli [4],difference [5]
CCOC(=O)c1ncn2c1CN(C)C(=O)c1cc(F)ccc1-2 [Flumazenil],3.25,7.64,0.681,2.54,3.91
COC(=O)C1=C(C)NC(C)=C(C(=O)OC)C1c1ccccc1[N+](=O)[O-] [Nifedipine],8.58,-1.47,-4.95,0.749,12.1
CC/C=C\C/C=C\C/C=C\C/C=C\C/C=C\CCCC(=O)OCC [Eicosapentaenoic Acid ethyl ester],11.7,2.48,-7.19,3.98,7.27
Nc1ccn([C@@H]2O[C@H](CO)[C@@H](O)C2(F)F)c(=O)n1 [Gemcitabine],-0.256,-0.373,-2.75,-1.87,2.24
CN(CCOc1ccc(NS(C)(=O)=O)cc1)CCc1ccc(NS(C)(=O)=O)cc1 [Dofetilide],-1.01,-4.06,7.17,7,7.94
CCCCNC(=O)NS(=O)(=O)c1ccc(C)cc1 [Tolbutamide],1.04,-0.31,15.1,0.867,0.664
C[C@@H]1C/C=C/C=C/C=C/C=C/[C@H](O[C@@H]2O[C@H](C)[C@@H](O)[C@H](N)[C@@H]2O)C[C@@H]2O[C@](O)(C[C@@H](O)C[C@H]3O[C@@H]3/C=C/C(=O)O1)C[C@H](O)[C@H]2C(=O)O [Natamycin],2.79,-1.51,0.445,3.82,3.97
COc1cc2nc(N3CCN(C(=O)C4COc5ccccc5O4)CC3)nc(N)c2cc1OC (stereo not given) [Doxazosin (mesylate)],25,8.69,7.65,-8.22,-5.73
NNCCc1ccccc1 [Phenelzine (sulfate)],-5.16,2.45,-14.5,5.81,2.16
CC(C)n1c(/C=C/C(O)CC(O)CC(=O)O)c(-c2ccc(F)cc2)c2ccccc21 (stereo not given) [Fluvastatin (sodium salt hydrate)],11.5,-2.51,4.55,-1.22,3.05
CO[C@H]1C[C@@H]2CC[C@@H](C)[C@@](O)(O2)C(=O)C(=O)N2CCCC[C@H]2C(=O)O[C@H]([C@H](C)C[C@@H]2CC[C@@H](OC(=O)C(C)(CO)CO)[C@H](OC)C2)CC(=O)[C@H](C)/C=C(\C)[C@@H](O)[C@@H](OC)C(=O)[C@H](C)C[C@H](C)/C=C/C=C/C=C/1C [Temsirolimus],7.02,-6.86,-1.53,4.35,0.433
CCCSc1nc(N[C@@H]2C[C@H]2c2ccc(F)c(F)c2)c2nnn([C@@H]3C[C@H](OCCO)[C@@H](O)[C@H]3O)c2n1 [Ticagrelor],4.33,1.19,2.64,1.79,9.27
C[C@]12CC[C@@H]3c4ccc(O)cc4CC[C@H]3[C@@H]1CC[C@@H]2O [17β-Estradiol],14.6,-4.36,-22.1,-4.38,-11.6
CCOC(=O)[C@H](CCc1ccccc1)N[C@@H](C)C(=O)N1[C@H](C(=O)O)C[C@@H]2CCC[C@@H]21 [Ramipril],-5.85,-2.41,5.42,-0.379,7.67
CC(C)(C)c1nc(-c2cccc(NS(=O)(=O)c3c(F)cccc3F)c2F)c(-c2ccnc(N)n2)s1 [Dabrafenib],1.22,0.607,3.67,-5.97,-1.51
O=C(O[C@H]1CN2CCC1CC2)N1CCc2ccccc2[C@@H]1c1ccccc1 [Solifenacin (succinate)],3.16,-8.09,25.6,-1.09,1.96
CC[C@H]1OC(=O)[C@H](C)[C@@H](O[C@H]2C[C@@](C)(OC)[C@@H](O)[C@H](C)O2)[C@H](C)[C@@H](O[C@@H]2O[C@H](C)C[C@H](N(C)C)[C@H]2O)[C@](C)(OC)C[C@@H](C)C(=O)[C@H](C)[C@@H](O)[C@]1(C)O [Clarithromycin],7.19,1.97,11.7,-1.55,6.95
CCOc1ccc(Cc2cc([C@@H]3O[C@H](CO)[C@@H](O)[C@H](O)[C@H]3O)ccc2Cl)cc1 [Dapagliflozin],-2.18,0.361,-2.82,-5.36,5.64
CN(C)CCOc1ccc(/C(=C(/CCCl)c2ccccc2)c2ccccc2)cc1 [Toremifene (citrate)],4.69,-6.57,9.64,-7.15,-13.3
Cc1ncc([N+](=O)[O-])n1CC(C)O (stereo not given) [Secnidazole],4.12,-1.25,19.9,-6.46,6.66
